Bcl-xL primary: inhibitors of human Bcl-xL | AID 2129 | GST-Bcl-xL / FITC-Bim BH3 peptide fluorescence polarization | Q07817 | actives 0.7% (n = 320,000) | inhibition, % at 10.9 µM;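 active = inhibition above the mean of all tested compounds plus 3 SD, cutoff set per campaign, cut at about 30% in these data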;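 note: 0% = DMSO wells and 100% = unlabeled Bim-BH3 peptide competitor; inhibitors lower millipolarization by displacing the labeled peptide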
EBV gp42 block: inhibitors of Epstein-Barr virus glycoprotein 42; Fluorescence polarization binding assay, mP read-out; inhibition, % (tested at 21.74 µM); actives 0.42% (n = 220,000); in the data active = inhibition above about 50%
Target sequence (Q1HVG2 whole entry, looked up): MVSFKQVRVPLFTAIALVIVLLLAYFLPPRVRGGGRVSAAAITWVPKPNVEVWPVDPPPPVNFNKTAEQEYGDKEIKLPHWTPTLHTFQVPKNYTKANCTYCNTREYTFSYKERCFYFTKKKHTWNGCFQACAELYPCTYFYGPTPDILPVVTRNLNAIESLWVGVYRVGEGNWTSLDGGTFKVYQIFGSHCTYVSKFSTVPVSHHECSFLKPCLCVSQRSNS
GLD-1 RNA inh: GLD-1-TGE RNA interaction inhibition (C. elegans); Q17339; purified GLD-1 + fluorescein TGE RNA, fluorescence polarization; inhibition, % at 5.96 µM; actives 0.44% (n = 320,000); AID 2280;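 active = percent inhibition above a per-plate cutoff, the plate mean of test compounds plus 3 SD, cut at about 30% in these data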;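 note: 0% = DMSO wells with GLD-1 and probe and 100% = wells lacking GLD-1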
MEX-5 binding: C. elegans MEX-5 TCR-2 RNA binding activity; Q9XUB2; MEX-5/FITC-TCR2 RNA binding, fluorescence polarization; active compounds read low; activity score (negative = inhibition of binding), % at 10 µM; actives 0.38% (n = 300,000);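 active = inhibition past about -25% in most replicates, and total fluorescence under double the plate's negative control median, limit read from the data; inconclusive = replicates evenly split on the limit, or fluorescence at least double controls; inactive = too little inhibition in most replicates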;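 note: 0% = DMSO and -100% = 5 µM competing unlabeled TCR2 RNA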
Target sequence (Q9XUB2 whole entry, looked up): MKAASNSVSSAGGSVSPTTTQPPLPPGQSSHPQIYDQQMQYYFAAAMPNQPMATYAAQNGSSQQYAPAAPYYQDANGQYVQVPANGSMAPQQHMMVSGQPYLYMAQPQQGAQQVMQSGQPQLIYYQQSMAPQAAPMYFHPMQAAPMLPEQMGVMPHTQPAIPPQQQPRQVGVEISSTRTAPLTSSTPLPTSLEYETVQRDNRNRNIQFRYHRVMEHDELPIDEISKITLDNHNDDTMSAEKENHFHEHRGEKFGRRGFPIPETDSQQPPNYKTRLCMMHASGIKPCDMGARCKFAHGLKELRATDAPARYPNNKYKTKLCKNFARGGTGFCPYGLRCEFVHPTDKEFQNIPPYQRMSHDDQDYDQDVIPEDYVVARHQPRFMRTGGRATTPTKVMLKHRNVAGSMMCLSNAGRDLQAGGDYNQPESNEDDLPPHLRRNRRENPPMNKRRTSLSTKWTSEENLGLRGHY
E coli Lon inh: E. coli protease La inhibition | P0A9M0 | purified E. coli Lon protease, fluorescence polarization | inhibition, % at 7.94 µM | actives 0.42% (n = 360,000); in the data active = inhibition above about 13%, passing the limit was not always enough;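 note: 0% = enzyme with probe and DMSO and 100% = no enzyme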
GLD1 RNA confirm: GLD-1 TGE RNA interaction inhibition, confirmation; AID 2459; GLD-1/FL-TGE RNA fluorescence polarization, biochemical; actives 10% (n = 550); shares compounds with GLD-1 RNA inh; inhibition, % at 5.96 µM;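 active = average inhibition across triplicates above the hit cutoff set in the primary screen, cut at about 32% in these data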;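 note: 0% = GLD-1 with RNA probe and DMSO and 100% = wells lacking GLD-1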
eLon confirm: E. coli Lon inhibition confirmation; AID 602230; shares compounds with E coli Lon inh; actives 31% (n = 1,400); purified E. coli Lon, fluorescence polarization; inhibition, % at 7.94 µM; in the data active = inhibition above about 16%;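 note: 0% = enzyme with probe and DMSO and 100% = no enzyme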
* marks the source's active call; other numbers are inactive results; u = inconclusive; x = not tested or not shown; + = active, no number; ! = a repeat was not active. Rows were chosen to be rich in hits. Some 1.3% of all compounds tested hit in one or more screens of this group.

SMILES | Bcl-xL primary | EBV gp42 block | GLD-1 RNA inh | MEX-5 binding | E coli Lon inh | others
OCCNc1c2c(nc3ccccc13)CCCC2 | 3 | -15 | 4 | 2 | -5
O=C1C(Br)C2CCC1C2C(=O)O (stereo unspecified) | x | x | x | x | -2
CO[C@H]1C=CCCC=CC(=O)O[C@H]([C@H](C)C(=O)CCCC2CC(=O)NC(=O)C2)C(C)=C[C@@H](C)[C@@H]1O | x | x | x | x | -1
COCCOC(=O)c1c(N)n(Cc2ccco2)c2nc3ccccc3nc12 | 31* | x | 63* | x | 16* | eLon confirm=7
COC(=O)C1=C(c2cccc(OCc3ccccc3)c2)C[C@@H]2CC[C@H]1N2C(=O)NCc1cccc(C(F)(F)F)c1 | 1 | x | -2 | x | 0
COc1ccc(CN2Cc3cc(N4CCCCC4)ccc3-n3nncc3C2)cc1 | x | x | x | x | -2
CC1=C(C)CC2(C(=O)NC(=S)NC2=O)C(C)C1 (stereo unspecified) | x | x | x | x | -1
CCNCCNc1ccc([N+](=O)[O-])c2cccnc12 | 1 | -14 | -4 | -3 | 5
O=C(O)CCC(=O)NCCC1=c2ccccc2=N/C1=C\c1c(O)n(Cc2ccc(F)cc2)c(=S)[nH]c1=O | 7 | 82* | 5 | -1 | -5
O=C(Cn1cc(C=C2C(=O)NC(=O)NC2=O)c2ccccc21)NCC1CCCO1 (stereo unspecified) | -2 | x | -3 | -36* | -17
COc1ccc2c(c1)C13CCN4CC5=CCOC6CC(=O)N2C1C6C5CC43 (stereo unspecified) | x | x | x | x | 0
CC12Nc3ccccc3C(=O)N1Cc1cnnn1-c1ccccc12 (stereo unspecified) | x | x | x | x | 2
CC[C@@H](CO)NC(=O)[C@@H]1C=C2c3cccc4c3c(cn4C)C[C@H]2N(C)C1 | 143* | 53*! | 112* | -31* | 38 | GLD1 RNA confirm=18
CN1/C(=C\C=Nc2ccccc2)C(C)(C)c2ccccc21 | 14 | -10 | 4 | -1 | -10
CC1(O)CCN2C(=O)CCc3cccc1c32 (stereo unspecified) | 49* | x | 58* | x | 16 | GLD1 RNA confirm=2
Cc1ccc2cc(C=C(C#N)C#N)c(Cl)nc2c1 | 196* | 30 | 167* | u | 164* | eLon confirm=83*
CN1CCN(c2ccc3c(c2)S(=O)(=O)c2ccccc2C3=O)CC1 | 74* | x | 8 | -2 | -13
CN1C(=O)C2C[C@@]3(Br)c4ccccc4N(OOSc4ccccc4)[C@H]3N2C(=O)[C@@H]1Cc1ccccc1 (stereo partly specified) | 1 | x | 32* | 1 | -3 | GLD1 RNA confirm=3
Cc1cc(N2CCCCC2)ccc1C=C1C(=O)N(C)C(=S)N(C)C1=O | -14 | -23 | -9 | 3 | -11
CCCCCCn1c(O)c(C=Nc2ccccc2N2CCOCC2)c(=O)[nH]c1=S | 0 | -53 | -3 | -31* | 0
C[C@]12CC[C@@H](O)CC1=CCC1C2CC[C@@]2(C)C1C[C@@H](F)[C@H]2O (stereo partly specified) | x | x | x | x | -7
CCC(CO)NC(=O)C1C=C2c3cccc4[nH]cc(c34)CC2N(C)C1 (stereo unspecified) | 47* | 22 | 35* | -15 | 59 | GLD1 RNA confirm=9
COc1ccc(-n2nnnc2C(c2cccs2)N2CCC3(CC2)C(=O)NCN3c2ccccc2)cc1 (stereo unspecified) | x | x | x | x | -1
CCN1/C(=C/C=C/C2=[N+](CC)c3ccccc3C2(C)C)C(C)(C)c2ccccc21 | x | x | x | x | + | eLon confirm=+
CCN1C(=O)NC(=O)/C(=C\c2cn(CC(=O)N3CCCCC3C)c3ccccc23)C1=O (stereo unspecified) | 105* | x | -6 | u | -37
SMILES | Bcl-xL primary | EBV gp42 block | GLD-1 RNA inh | MEX-5 binding | E coli Lon inh | others
O=[N+]([O-])c1ccc(N(CCO)CCO)c2c1no[n+]2[O-] | x | x | x | x | 66* | eLon confirm=31*
Cc1cc(C=C2C(=O)NC(=O)NC2=O)c(C)n1-c1cccnc1 | -3 | 0 | -1 | -71* | -9
CSCCC(c1nnnn1Cc1ccccc1)N1CCC2(CC1)C(=O)NCN2c1ccccc1 (stereo unspecified) | x | x | x | x | 3
COC(=O)C1=C(c2cccc(OCc3ccccc3)c2)C[C@@H]2CC[C@H]1N2C(=O)NCc1cc(C)oc1C(F)(F)F | 4 | x | 1 | x | 26* | eLon confirm=-4
O=C(COC(=O)c1cc(Br)cc(Br)c1O)NC12CC3CC(CC(C3)C1)C2 | x | x | x | x | -1
S=P(NC1CCCCC1)(N1CC1)N1CC1 | 50* | 5 | 35* | 1 | 2 | GLD1 RNA confirm=1
CN1CC=C2C(C#N)=C(N)C(C#N)(C#N)C(c3ccncc3)C2C1 (stereo unspecified) | 136* | x | 88* | -47* | 57* | eLon confirm=81*
CN1C[C@H](CNC(=O)OCc2ccccc2)C[C@@H]2c3cccc4c3c(cn4C)C[C@H]21 | 52* | 20 | 53* | -7 | 76* | GLD1 RNA confirm=6;eLon confirm=36*
COC(=O)N1Cc2ccccc2-n2nncc2C1 | x | x | x | x | -2
CCC(C)(O)C(=O)OC1C(=O)OC2CC3C(C)=CC(O)C(O)C3(C)C3C4(O)OCC23C1C(C)C4O (stereo unspecified) | x | x | x | x | 0
CN1CC[C@@]2(C)c3cc(O)ccc3N(C)C2O1 (stereo partly specified) | 26 | x | 39* | -4 | 20 | GLD1 RNA confirm=2
O=c1[nH]c2ccccc2n1C1CCN(C(c2cc3ccccc3o2)c2nnnn2-c2ccc3c(c2)OCCO3)CC1 (stereo unspecified) | x | x | x | x | -1
Cc1ccccc1-n1c(O)c(/C=N/Nc2nc3c(c(=O)n(C)c(=O)n3C)n2C)c(=O)[nH]c1=S | -7 | -29 | -1 | -14 | -14
Fc1ccc(N2Cc3ccccc3-n3nncc3C2)cc1 | x | x | x | x | -4
CC(=O)OC1CCC2(C)C3CCC4(C)C(OC(C)=O)CCC4C3C(C)C2(O)C1 (stereo unspecified) | x | x | x | x | 2
CN1C(=O)C(=Cc2cn(CC(=O)N3CCCCC3)c3ccccc23)C(=O)N(C)C1=O | 0 | x | -3 | -36* | -12
CN(C)C1C(=O)C(C(N)=O)=C(O)C2(O)C(=O)C3=C(O)c4c(O)cccc4C(C)(O)C3C(O)C12 (stereo unspecified) | 51* | x | 44* | -20 | 3 | GLD1 RNA confirm=0
C[n+]1c2ccccc2nc2ccc(NCCO)cc21 | 73* | x | 34* | -21 | 45 | GLD1 RNA confirm=14
CN1CCN(c2ccc([N+](=O)[O-])c3no[n+]([O-])c23)CC1 | 197* | 141* | 141* | -60* | 131* | eLon confirm=102*
CC(=NCCC1=CCCCC1)c1c(O)[nH]c(=O)[nH]c1=O | 4 | -19 | 37* | 3 | -7 | GLD1 RNA confirm=-3
CC(=NCCC1=CCCCC1)c1c(O)n(C)c(=O)n(C)c1=O | 2 | 2 | 7 | 1 | -3

From PubChem BioAssay
